Screening data (PubChem)
CHX counter = affects cycloheximide protein synthesis inhibition readout, counter-screen. max response, %. AID 2314. cell reporter, cycloheximide protein synthesis inhibition counterscreen. 300,000 tested, 12% active; in the data active = max response mostly above about 13%, no sharp cut-off; inactive = mostly below about 14%; note: read at 38.3 µM for the half of the compounds with a filed dose
MARV entry inh = blocks Marburg virus binding to or entry into cells; 300,000 tested, 1.8% active; Marburg virus pseudotyped entry inhibition, cell reporter; Potency, µM (doses to about 37.8 µM), usual class: inhibitors; calls by dose curve; tested in HEK293 cells
Shiga toxin inh = blocks Shiga toxin action in Vero cells | Vero cells, Shiga toxin protein synthesis inhibition reporter | inhibition, % at 38.7 µM | 290,000 tested, 9.2% active | AID 2315; in the data active = inhibition mostly above about 28%, no sharp cut-off; inactive = mostly below about 43%
Lassa entry inh = Lassa virus entry inhibition | Lassa virus pseudotype entry inhibition, cell reporter | Potency, µM (doses to about 37.9 µM), usual class: inhibitors | 300,000 tested, 1.2% active; calls by dose curve; tested in HEK293 cells; note: nearly all actives have a fitted effect of over 50% in size
AMA1-RON2 inh = inhibitors of Plasmodium falciparum AMA1-RON2 interaction | AlphaScreen AMA1-biotinylated RON2 peptide binding | Potency, µM (doses to about 58.2 µM), actives largely listed as inhibitors | 360,000 tested, 0.2% active | AID 720542; active = well fitted inhibition curve with a large enough effect; inconclusive = small, poorly fitted or top-dose-only effect; inactive = no such curve, though single readings can be large or run the other way; note: nearly all actives have a fitted effect of over 45% in size
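AMA1 (3D7) with his tag at 25 nM final met compounds first, then biotinylated RON2 peptide at 25 nM; detection used donor plus acceptor beads, 10 µg/mL apiece, read by AlphaScreen after 30 min at room temperature.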
Numbers stand for hits; . = inactive; ? = inconclusive; / = no result given; + = active, no number; ! = repeats disagree; [ ] = another dose, or the depositor's remark. This is one part of a sample in which hits are shown more often than they occur.

SMILES | CHX counter | MARV entry inh | Shiga toxin inh | Lassa entry inh | AMA1-RON2 inh
CN1CCN(c2ccccc2NC(=O)c2ccc3c(c2)OCCO3)CC1 | . | . | . | ? | .
CCOc1ccc2nc(N(Cc3cccnc3)C(=O)c3ccco3)sc2c1 | / | / | / | . | /
CCC(=O)NC(=S)Nc1ccc(N2CCOCC2)cc1 | 27.6 | ? | 95.8 | . | .
O=C(Nc1ccc2c(c1)OCO2)c1ccc2sc([C@@H]3O[C@H](CO)[C@H](O)[C@H](O)[C@H]3O)nc2c1 | / | / | / | / | .
O=[N+]([O-])c1ccc(N2CCCCC2)s1 | 18.0 | . | . | . | .
O=C(Nc1ccc(S(=O)(=O)N2CCOCC2)cc1)c1ccc(CN2CCc3ccccc3C2)cc1 | . | 2.5µM | . | 10µM | .
COc1ccc(C(=O)OCC(=O)N(C)C2CCS(=O)(=O)C2)cc1S(=O)(=O)N1CCCc2ccccc21 (stereo not given) | 20 | . | . | . | .
CCOc1cc(C(=O)N2CCOCC2)ccc1OCc1ccccc1 | . | . | . | . | .
COc1ccccc1Cc1nc2ccccc2nc1SCC(=O)Nc1cccc(Cl)c1C | / | / | / | . | /
C[C@H](CO)N1C[C@H](C)[C@@H](CN(C)S(=O)(=O)c2cccs2)Oc2c(NC(=O)C3CC3)cccc2C1=O | / | / | / | / | .
CCc1ccc(NC(=O)Nc2ccc3c(c2)CCC3)cc1 | 31.9 | ? | 61.6 | . | .
CC(C)(C)OC(=O)C[C@H]1C/C=C\C[C@H](CC(=O)NCCO)C(=O)N2CCC[C@@H]2COC1=O | / | / | / | / | .
CCCc1cc(C(=O)NCc2cccs2)no1 | 35.5 | . | . | / | .
COc1ccccc1Cn1c(C2CC(=O)N(c3ccccc3OC)C2)nc2ccccc21 (stereo not given) | / | . | / | . | /
CCc1ccccc1NC(=O)c1sc(-n2nc(C)c(Cc3ccc4c(c3)OCO4)c2C)nc1C | / | . | / | . | /
CCCc1nc2c(C)cc(C)cc2c(N)c1CC | . | 23µM | . | . | .
COc1ccc(C)cc1NC(=O)CSCc1ccccc1C | . | ? | / | . | .
CCC(C)NC(=O)COc1ccc(OCc2ccccc2)cc1 (stereo not given) | 12.2 | / | . | / | .
COc1ccc(NC(=O)c2ccc3nc[nH]c3c2)cc1 | 38 | / | 62 | / | .
CCCOc1ccc(C(=O)c2nc3c(n2O)CCCCC3)cc1 | . | . | . | . | .
COc1cc(/C=C2/CCc3ccccc3C2=O)cc(OC)c1OC | . | 11µM | . | ? | ?
O=C(NCCCO)c1cc2c(cn1)[nH]c1ccccc12 | 27 | / | . | / | .
CCOC(=O)[C@@H]1[C@H]2COc3ccccc3[C@H]2N2C(=O)N(c3cccc(C)c3)C(=O)[C@]12C | / | / | / | / | .
NS(=O)(=O)c1ccc(CCNc2nn3c(-c4cccc(OC(F)(F)F)c4)cnc3s2)cc1 | / | / | / | / | .
Cc1cccc(Cn2nc(-n3cccc3)c3c(C)cc(C)nc32)c1 | . | / | . | / | .
SMILES | CHX counter | MARV entry inh | Shiga toxin inh | Lassa entry inh | AMA1-RON2 inh
CCc1nc2ccc(C(=O)Nc3nnc(C)s3)cc2nc1CC | 12.3 | . | . | . | .
CCc1ccc(-c2csc3ncn(CC(=O)NCc4ccco4)c(=O)c23)cc1 | 15 | ? | 30 | ? | .
CCOC(=O)C1C(=O)N(C(=O)c2cncc(Br)c2)CC1c1ccccc1 (stereo not given) | . | . | . | . | .
COc1ccc(/C=C/C(=O)Oc2cccc(/C=N/NC(=O)Cc3ccc(Br)cc3)c2)cc1 | 49 | / | 89 | / | .
Cc1ccccc1SCCNC(=O)c1ccccc1Br | 42.7 | . | 98.8 | ? | .
O=C1CC(c2ccc(O)c(O)c2)Oc2c1ccc(O)c2O (stereo not given) | . | / | . | / | ?
COC(=O)[C@]12CCCCC=C1N(CCc1ccc(OC)c(OC)c1)C(=O)[C@H](CC(=O)NCc1cccs1)C2 | / | / | / | / | .
CC(=O)Nc1ccc(C(=O)Nc2ccncc2)cc1 | . | / | . | / | .
Cn1c(=O)n(C)c2cc(NC(=O)c3cc4ccccc4o3)ccc21 | 33 | . | 89 | . | .
CCOc1ccc(NC2=C(OC)C(=O)c3ccccc3C2=O)cc1 | 20 | . | 61 | . | 8.9µM
Fc1ccc(NC2=NCCCCC2)cc1 | . | . | . | / | .
COc1cccc(-c2cc(C(=O)N3C(C)CCCC3C)no2)c1 (stereo not given) | 100 | ? | 72 | . | .
Cc1ccccc1-c1cc2nc(C)c(Cl)c(=O)n2[nH]1 | / | 13µM | / | ? | .
COC(=O)Nc1ccc(S(=O)(=O)N2CCC(Cc3ccccc3)CC2)cc1 | . | ? | . | 21µM | .
COc1ccc(NC(=O)Cn2nnc(-c3nc(-c4ccncc4)no3)c2N)cc1OC | / | / | / | . | /
CN(C)S(=O)(=O)c1cc(NC(=O)COC(=O)CCSc2ccc(Cl)cc2)ccc1Cl | . | . | . | . | .[2.32 µM]
COc1ccc(N=Cc2nc(-c3ccccc3)oc2OC(=O)c2ccccc2)cc1 | 59.3 | . | 66.7 | ? | .
CCOC(=O)c1sc(=NC(=O)c2ccc(F)cc2)n(C)c1C | 29 | / | 77 | / | .
O=C(NC(=S)Nc1cccc(O)c1)c1ccco1 | 54.0 | / | 94.4 | / | .
O=c1c2ccccc2nnn1COc1ccc(F)cc1Cl | 40.6 | ? | 55.3 | . | .
COC(=O)CC1Oc2ccc(C)cc2-n2cc(-c3ccc(C)cc3)nc21 (stereo not given) | / | . | / | ? | /
c1csc(-c2ccn[nH]2)c1 | 13 | / | . | / | .
Cc1ccc2nc(-c3cccc(NC(=O)c4ccc5c(c4)OCCO5)c3)oc2c1 | 20.4 | . | . | . | .
CC(=O)c1cccc(NC(=O)c2cc(-c3ccc(C)cc3)on2)c1 | 30.1 | . | + | . | .
CCn1c(=O)c2sccc2n2c(CCC(=O)Nc3ccc(C(C)C)cc3)nnc12 | / | . | / | . | /
SMILES | CHX counter | MARV entry inh | Shiga toxin inh | Lassa entry inh | AMA1-RON2 inh
Cc1csc(NC(=O)c2cccnc2Cl)n1 | / | ? | / | . | .
Cn1c(Nc2ccccc2)nc2ccccc21 | 25.2 | / | . | / | .
COc1ccc(C)cc1NC(=O)c1ccc2c(c1)nnn2C1CCCC1 | / | / | / | . | /
S=C(NCCN1CCOCC1)NC1CCCC1 | . | ? | . | . | .
CCc1cc2cc(C)ccc2nc1SCC(=O)NC1CCCC1 | . | ? | . | / | .
CCS(=O)(=O)Nc1ccc(C2=NN(C(=O)c3ccco3)C(c3cccc(F)c3)C2)cc1 (stereo not given) | . | / | . | / | .
CCOC(=O)c1c(C)[nH]c(C)c1S(=O)(=O)N(C)CC(=O)Nc1cccc(C(F)(F)F)c1 | / | / | / | . | /
COc1ccc(CCNC(=O)c2ccc3c(c2)N(Cc2ccc(F)cc2)C(=O)c2ccccc2S3(=O)=O)cc1OC | / | 10µM | / | . | /
CCc1ccc(-n2nc3cc(C)c(NC(=O)c4cc(OC)cc(OC)c4)cc3n2)cc1 | / | ? | / | . | /
C=CCn1c(C)cc(C2=NNC(=Nc3ccc(C)cc3)SC2)c1C | . | ? | . | . | .
CC(=O)Nc1nc(-c2ccc(Cl)cc2)nc(C)c1C(C)=O | 21 | . | 18 | . | .
CC(C)(C)NNC(=S)Nc1ccc(S(=O)(=O)N2CCOCC2)cc1 | . | . | . | . | .
N#Cc1ccccc1OCC(=O)NC1CCCCCC1 | / | / | / | / | .
CN(C)S(=O)(=O)c1ccc2c(c1)N(CC(=O)N1CCN(c3cccc(Cl)c3)CC1)CCS2 | / | / | / | . | /
C=C(C)COc1ccc(-c2ncncc2-c2ccccc2OC)c(O)c1 | . | ? | . | . | .
